Records with an inconclusive call do not appear. Active and inactive are the calls of the source. Calls come from the whole dose curve; as a rule, active = well fitted cell-killing curve with a large enough effect; inconclusive = small, poorly fitted or top-dose-only effect, or effect the other way; inactive = no such curve, though single readings can be large or run the other way.
Assay: Quantitative High-Throughput drug screen in 47 multiple myeloma cell lines against the NCATS MIPE library collection: PE2_PLB cell viability assay (AID 1919869); note: nearly all actives have a fitted effect of over 35% in size
Conditions: PE2_PLB myeloma cells viability, ATP luminescence, 48 h; series mostly up to 45.8 µM
Text: PI: Beverly A. Mock Ph.D.
Laboratory of Cancer Biology and Genetics,
Center for Cancer Research, National Cancer Institute,
National Institute of Health, Bethesda, Maryland
Drug resistance and disease progression are common in multiple myeloma (MM) patients, underscoring the need for new therapeutic combinations. […] We hypothesized that effective combinations would reduce MYC expression and enhance p16 activity. […] These preclinical data identify potentially useful drug combinations for evaluation in drug-resistant MM and reveal potential mechanisms of combined drug sensitivity.
Described herein is the primary MIPE qHTS used to cherrypick compounds. Validated compounds were then further tested for potential synergistic activiy.
[1] Peat TJ, Gaikwad SM, Dubois W, Gyabaah-Kessie N, Zhang S, Gorjifard S, Phyo Z, Andres M, Hughitt VK, Simpson RM, Miller MA, Girvin AT, Taylor A, Williams D, D'Antonio N, Zhang Y, Rajagopalan A, Flietner E, Wilson K, Zhang X, Shinn P, Klumpp-Thomas C, McKnight C, Itkin Z, Chen L, Kazandijian D, Zhang J, Michalowski AM, Simmons JK, Keats J, Thomas CJ, Mock BA. Drug combinations identified by high-throughput screening promote cell cycle transition and upregulate Smad pathways in myeloma. Cancer Lett. 2023 Aug 1;568:216284. doi: 10.1016/j.canlet.2023.216284. Epub 2023 Jun 24. PMID: 37356470; PMCID: PMC10408729.
SEQUENCE No. (e.g., 1, 2, 3, etc.); […] (e.g., Cells, Incubation, Reagent, etc.); VALUE and DESCRIPTION.
1; Cells; 5 uL; white, solid bottom 1536-well Greiner assay plate.
2; Compounds; 23 nL; Kalypsis pin tool (Wako USA) equipped with a 1536-well pin head to transfer to the assay plates.
3; Incubation; 48 hours; 37C incubation.
4; Reagent;5uL; CellTiter Glo (Promega).
5; Detector; 425V; Luminescence; Viewlux PerkinElmer.
NOTES (numbers refer to Sequence numbers above)
1. The cell-based screening methods employed in this study were like those previously published. Briefly, the corresponding myeloma cell lines were screened in 1,536-well plates with 500 cells, 5-uL per well for inhibition of cell viability (assessed by measuring ATP levels with CellTiterGlo).
2. NCATS MIPE 4.0 library of approved and investigational drugs were added using the Kalypsis pin tool. Wells treated with DMSO only for 100% viability and media only for 0% viability were used as controls.
3. The assay plates were covered and incubated for 48 hours in a 37C, 5% CO2 incubator with controlled humidity.
4. After 48 hours, CellTilter-GloTM luminescent substrate mix (Promega) reagent was added to the assay plate and plates we incubated for 5 min at room temperature.
5. Signal was measured as median relative luminescence units on a ViewLux (PerkinElmer) multiplate reader.
[1] Heske CM, Davis MI, Baumgart JT, Wilson K, Gormally MV, Chen L, Zhang X, Ceribelli M, Duveau DY, Guha R, Ferrer M, Arnaldez FI, Ji J, Tran HL, Zhang Y, Mendoza A, Helman LJ, Thomas CJ. Matrix Screen Identifies Synergistic Combination of PARP Inhibitors and Nicotinamide Phosphoribosyltransferase (NAMPT) Inhibitors in Ewing Sarcoma. Clin Cancer Res. 2017 Dec 1;23(23):7301-7311. doi: 10.1158/1078-0432.CCR-17-1121. Epub 2017 Sep 12. PMID: 28899971; PMCID: PMC6636827.
With `O=c1[nH]c(=O)n(C2CCCO2)cc1F` (stereo not given) the Potency was “inactive”.
In the case of `COC(=O)c1ccc2c(C(=Nc3ccc(N(C)C(=O)CN4CCN(C)CC4)cc3)c3ccccc3)c(O)[nH]c2c1`, the Potency is reported as 10.5 µM (active).
With `CNC(=O)c1cc(Oc2ccc(NC(=O)Nc3cc(C(C)(C)C)nn3-c3ccc4ncccc4c3)c(F)c2)ccn1` the Potency was 5.26 µM (active).
For `N#Cc1c(O)c2c(-c3ccc(-c4ccccc4O)cc3)csc2[nH]c1=O`, the Potency was “inactive”.
With `Clc1ccc2ncc(-c3cccc(NC4CNC4)n3)n2c1` the Potency was 16.6 µM (active).
With `Fc1cc(-c2cccc3ncc(-c4cnn(C5CCNCC5)c4)nc23)cc(F)c1CN1CCOCC1` the Potency was 8.33 µM (active).
With `CC(C)c1cc(C(=O)N2Cc3ccc(CN4CCN(C)CC4)cc3C2)c(O)cc1O` the Potency was 0.296 µM (active).
With `CCS(=O)(=O)c1cccc(-c2cc(C(=O)NC3CCN(C)CC3)c(C)c3[nH]c4ncc(C)cc4c23)c1` the Potency was 0.935 µM (active).
For `CCC(=C(c1ccccc1)c1ccc(OCCN(C)C)cc1)c1ccccc1`, the Potency was 26.4 µM (active).
For `CC(C)[C@H](C(=O)Nc1ccc(C(=O)NO)cc1)c1ccccc1`, the Potency was 1.05 µM (active).
With `CC(O)C1C(=O)N2C(C(=O)O)=C(SC3CNC(C(=O)N(C)C)C3)C(C)C12` (stereo not given) the Potency was “inactive”.
For `NCC(=O)Nc1ccc(-n2nc(C(F)(F)F)cc2-c2ccc3c(ccc4ccccc43)c2)cc1`, the Potency was 20.9 µM (active).
For `O=C(O)CO.[NH2-].[NH2-].[Pt+2]`, the Potency was “inactive”.
For `COc1cc2c(Nc3ccc(NC(=O)c4ccccc4)cc3)ncnc2cc1OCCCN1CCOCC1`, the Potency was 20.9 µM (active).
With `CC(C)=CCCC(C)=CCCC(C)=CCSc1ccccc1C(=O)O` the Potency was 2.35 µM (active).
In the case of `COCCn1c2c([n+](Cc3cnccn3)c1C)C(=O)c1ccccc1C2=O`, the Potency is reported as 0.0187 µM (active).
With `O=C(Nc1ncc(-c2cc(C(F)F)nn2-c2c(Cl)cccc2Cl)s1)C1CC1` the Potency was 0.59 µM (active).
For `O=C(Nc1cc(C(F)(F)F)cc(C(F)(F)F)c1)c1cc(Cl)ccc1O`, the Potency was 0.59 µM (active).
For `COc1cc2c(NC3CCN(C(C)C)CC3)nc(C3CCCCC3)nc2cc1OCCCN1CCCC1`, the Potency was 5.26 µM (active).
In the case of `Cc1cnc(-c2cnc(NCCNc3ccc(C#N)cn3)nc2-c2ccc(Cl)cc2Cl)[nH]1`, the Potency is reported as 23.5 µM (active).
With `CC(C)c1cnn2c(NCc3ccccc3)cc(N[C@@H](CO)[C@H](O)CO)nc12` the Potency was 0.235 µM (active).
For `CC(C)(C)c1cc(NC(=O)Nc2ccc(-c3cn4c(n3)sc3cc(OCCN5CCOCC5)ccc34)cc2)no1`, the Potency was 0.148 µM (active).
With `O=c1[nH]nc(Sc2ncc([N+](=O)[O-])s2)n1-c1ccc2c(c1)OCCO2` the Potency was 0.743 µM (active).
In the case of `O=C(Nc1cn[nH]c1-c1nc2ccc(CN3CCOCC3)cc2[nH]1)NC1CC1`, the Potency is reported as 0.935 µM (active).
For `Cc1cc(Nc2ncnc3ccc(-c4ccc(CNCCS(C)(=O)=O)o4)cc23)ccc1Oc1ccn2ncnc2c1`, the Potency was 3.32 µM (active).
For `Cc1ccc(S(=O)(=O)Nc2cc(Cl)ccc2C(=O)Nc2nc(-c3ccccc3)cs2)cc1`, the Potency was 5.9 µM (active).
In the case of `CCNC(=O)Nc1ccc2ncc(Nc3ccc(C)cc3)nc2n1`, the Potency is reported as 3.72 µM (active).
For `O=C(O)c1ccc2cc(-c3ccc(O)c(C45CC6CC(CC(C6)C4)C5)c3)ccc2c1`, the Potency was 1.48 µM (active).
In the case of `Cn1cc(-c2[nH]c3cc(NC(=O)[C@H](N)C4CCCCC4)cc4c3c2C=NNC4=O)cn1`, the Potency is reported as 0.372 µM (active).
For `CC(C)(O)CCc1ccc(OCc2cc(-c3cccc(OC(F)F)c3)c3ncccc3c2)cc1`, the Potency was “inactive”.
With `CC[C@H]1CN2CCc3cc(OC)c(OC)cc3[C@H]2C[C@@H]1C[C@@H]1NCCc2cc(OC)c(OC)cc21` the Potency was 0.296 µM (active).
In the case of `Nc1ccn([C@@H]2O[C@H](CO)[C@H](O)C2(F)F)c(=O)n1`, the Potency is reported as 0.332 µM (active).
In the case of `Cc1cc(Nc2cc(N3CCN(C)CC3)nc(C=Cc3ccccc3)n2)n[nH]1`, the Potency is reported as 13.6 µM (active).
In the case of `Nc1ccc(S(=O)(=O)Nc2ncccn2)cc1`, the Potency is reported as “inactive”.
With `CC(NCc1ccc2c(c1)nc(NC(=O)c1ccc(-c3cn[nH]c3)s1)n2CC(C)(C)O)C(C)(C)C` (stereo not given) the Potency was 0.296 µM (active).
For `Cc1[nH]nc2ccc(-c3cncc(OC[C@@H](N)Cc4ccccc4)c3)cc12`, the Potency was 1.18 µM (active).
For `COc1cc(C(C)C)c2c(c1)S(=O)(=O)N(COc1cc(=O)n3cccc(OCCN4CCCCC4)c3n1)C2=O`, the Potency was 18.7 µM (active).
For `C=CC(=O)Nc1cccc(Oc2nc(Nc3ccc(N4CCN(C)CC4)cc3)ncc2Cl)c1`, the Potency was 5.9 µM (active).
For `CC[C@@H]1C(=O)N(C)c2cnc(Nc3ccc(C(=O)NC4CCC(N5CCN(CC6CC6)CC5)CC4)cc3OC)nc2N1C(C)C` (stereo not given in full), the Potency was 8.33 µM (active).
In the case of `Nc1ccc(C(=O)c2cc3c(ccc4ccccc43)[nH]2)cc1`, the Potency is reported as 2.96 µM (active).

— PubChem BioAssay (NCATS)
Potency is the fitted concentration of half-maximal effect.
